# Test results: PubChem BioAssay
# Where “and” joins values, the source holds several entries; their conditions need not be identical. Equal values may be shown once. Inconclusive results are not listed. For part of these data: Measured potencies and affinities stand elsewhere. Calls of active or inactive are those of the source.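 How the source made its calls, unless noted: active means compounds killing one labelled cell type while sparing the other, by normalised counts and ratio limits, not self-fluorescent; inactive means the rest.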
# What was measured:
# [1] = liver-stage malaria parasite growth inhibition, primary screen, cell-based, HepG2, luciferase luminescence, HepG2 viability (AID 624349; in the data active means parasite load remaining mostly below about 12%, no sharp cut-off; inactive means mostly above about 10%;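 further: 100% = mean of DMSO negative control wells on the same plate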); conditions: P. berghei liver stage in HepG2, luciferase luminescence, concentration not given here; parasite load remaining: stronger effect = lower value; viability: measured here: HepG2 viability without parasites
# [2] = differential killing of epithelial or mesenchymal cells, primary screen, imaging, PC-3E GFP, TEM4-18 mCherry, co-culture (AID 1345086); conditions: imaging cell counts, at 1 µM; for red/green cell ratio (normalised): actives lie on both sides;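 on all read-outs here: cells exposed to compound for 72 h before imaging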;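 on red/green cell ratio (normalised): normalised mesenchymal count divided by normalised epithelial count so high means epithelial killing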
# [3] = sensitizers of A549 cells to miR-34 induction, primary screen, imaging, A549 dox-inducible miR-34, nuclei and caspase counts (AID 1347080;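 active means compounds whose cell count with miR-34 switched on is under 0.7 times the count with it off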); conditions: A549 miR-34 inducible, Hoechst nuclei count, 48 h
# [4] = survival rescue of mitochondrial mutant cells in low glucose, primary screen, MELAS cybrids, Rieske KO mouse fibroblasts, CellTiter-Glo (AID 1508586;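 active means mean z-score across replicates of 1.96 or higher in either the MELAS or the Rieske mutant cell line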;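 further: z relative to plate mean and SD of compound and empty wells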)
# [5] = viability rescue of complex I mutant cybrids, primary screen, cell-based, galactose medium, ATP luminescence (AID 1645843;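 active means z-score of at least 1.8 in each of two replicates, scored against plate mean and spread of sample wells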;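 further: positive z means more ATP and so rescue of galactose-driven cybrid death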); conditions: complex I mutant cybrid cells, 72 h, stronger effect = higher value
# [6] = hESC survival regulators, cell-based (AID 493140; call rule not given here;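 further: cells exposed to compounds for four days before counting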); conditions: human embryonic stem cell survival screen; stronger effect = higher value
# [7] = tested on: Aerobactin synthetase IucA (Klebsiella pneumoniae hvKP1); experiment: Biochemical IucA enzyme inhibition primary screen of the Spectrum library (AID 1346200; call rule not given here;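 further: 100% = wells without compound and 0% = wells lacking enzyme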); conditions: malachite green pyrophosphate, A620, at 8 µM, stronger effect = lower value
# [8] = target: Mitogen-activated protein kinase 7 (Homo sapiens) (UniProt Q13164); experiment: ERK5 transactivation activators in reporter cells, primary screen, cell-based, HTS (AID 1508626;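 active means luciferase signal above three times the same-plate solvent-only control wells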;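 further: luciferase driven by Gal4-ERK5 fusion binding five Gal4 sites before minimal TATA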); conditions: HeLa Gal4-ERK5 transactivation, 18 h, at 5 µM, stronger effect = higher value
# Sequence of Mitogen-activated protein kinase 7 (Homo sapiens) (Q13164 whole entry, looked up, the tested form may be a part): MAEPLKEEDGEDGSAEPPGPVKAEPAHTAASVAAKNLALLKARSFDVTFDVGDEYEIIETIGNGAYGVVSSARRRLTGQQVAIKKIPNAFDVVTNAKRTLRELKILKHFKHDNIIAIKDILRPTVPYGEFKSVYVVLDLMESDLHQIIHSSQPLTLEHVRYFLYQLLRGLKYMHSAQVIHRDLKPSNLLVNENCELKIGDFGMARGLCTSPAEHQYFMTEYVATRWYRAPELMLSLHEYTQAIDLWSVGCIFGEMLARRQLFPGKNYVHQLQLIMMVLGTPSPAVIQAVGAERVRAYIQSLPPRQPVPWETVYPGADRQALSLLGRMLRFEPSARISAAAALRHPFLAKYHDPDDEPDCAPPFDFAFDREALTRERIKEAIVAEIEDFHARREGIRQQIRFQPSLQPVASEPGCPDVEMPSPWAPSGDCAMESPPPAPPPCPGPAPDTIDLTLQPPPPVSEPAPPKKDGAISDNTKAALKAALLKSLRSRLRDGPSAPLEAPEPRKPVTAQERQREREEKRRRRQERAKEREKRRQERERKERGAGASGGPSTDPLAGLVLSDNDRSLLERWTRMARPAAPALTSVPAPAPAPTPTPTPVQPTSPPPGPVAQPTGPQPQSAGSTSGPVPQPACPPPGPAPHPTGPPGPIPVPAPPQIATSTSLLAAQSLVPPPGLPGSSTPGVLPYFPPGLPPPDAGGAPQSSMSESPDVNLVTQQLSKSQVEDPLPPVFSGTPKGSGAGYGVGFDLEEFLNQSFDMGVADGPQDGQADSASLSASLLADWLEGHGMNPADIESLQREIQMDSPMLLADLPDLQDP
# [9] = polyglutamine-triggered caspase-3 activation inhibitors, cell-based (AID 1583); conditions: polyglutamine-induced caspase-3 activation, cell assay; stronger effect = higher value;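 tested at 10 µM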
# [10] = target: Huntingtin (Homo sapiens) (UniProt P42858); experiment: inhibitors of mutant Htt aggregation in vitro, dose response, QA1 (AID 1584); conditions: in vitro mutant huntingtin aggregation assay; confirmation test; at 10 µM; stronger effect = lower value
# Sequence of Huntingtin (Homo sapiens) (P42858 whole entry, looked up): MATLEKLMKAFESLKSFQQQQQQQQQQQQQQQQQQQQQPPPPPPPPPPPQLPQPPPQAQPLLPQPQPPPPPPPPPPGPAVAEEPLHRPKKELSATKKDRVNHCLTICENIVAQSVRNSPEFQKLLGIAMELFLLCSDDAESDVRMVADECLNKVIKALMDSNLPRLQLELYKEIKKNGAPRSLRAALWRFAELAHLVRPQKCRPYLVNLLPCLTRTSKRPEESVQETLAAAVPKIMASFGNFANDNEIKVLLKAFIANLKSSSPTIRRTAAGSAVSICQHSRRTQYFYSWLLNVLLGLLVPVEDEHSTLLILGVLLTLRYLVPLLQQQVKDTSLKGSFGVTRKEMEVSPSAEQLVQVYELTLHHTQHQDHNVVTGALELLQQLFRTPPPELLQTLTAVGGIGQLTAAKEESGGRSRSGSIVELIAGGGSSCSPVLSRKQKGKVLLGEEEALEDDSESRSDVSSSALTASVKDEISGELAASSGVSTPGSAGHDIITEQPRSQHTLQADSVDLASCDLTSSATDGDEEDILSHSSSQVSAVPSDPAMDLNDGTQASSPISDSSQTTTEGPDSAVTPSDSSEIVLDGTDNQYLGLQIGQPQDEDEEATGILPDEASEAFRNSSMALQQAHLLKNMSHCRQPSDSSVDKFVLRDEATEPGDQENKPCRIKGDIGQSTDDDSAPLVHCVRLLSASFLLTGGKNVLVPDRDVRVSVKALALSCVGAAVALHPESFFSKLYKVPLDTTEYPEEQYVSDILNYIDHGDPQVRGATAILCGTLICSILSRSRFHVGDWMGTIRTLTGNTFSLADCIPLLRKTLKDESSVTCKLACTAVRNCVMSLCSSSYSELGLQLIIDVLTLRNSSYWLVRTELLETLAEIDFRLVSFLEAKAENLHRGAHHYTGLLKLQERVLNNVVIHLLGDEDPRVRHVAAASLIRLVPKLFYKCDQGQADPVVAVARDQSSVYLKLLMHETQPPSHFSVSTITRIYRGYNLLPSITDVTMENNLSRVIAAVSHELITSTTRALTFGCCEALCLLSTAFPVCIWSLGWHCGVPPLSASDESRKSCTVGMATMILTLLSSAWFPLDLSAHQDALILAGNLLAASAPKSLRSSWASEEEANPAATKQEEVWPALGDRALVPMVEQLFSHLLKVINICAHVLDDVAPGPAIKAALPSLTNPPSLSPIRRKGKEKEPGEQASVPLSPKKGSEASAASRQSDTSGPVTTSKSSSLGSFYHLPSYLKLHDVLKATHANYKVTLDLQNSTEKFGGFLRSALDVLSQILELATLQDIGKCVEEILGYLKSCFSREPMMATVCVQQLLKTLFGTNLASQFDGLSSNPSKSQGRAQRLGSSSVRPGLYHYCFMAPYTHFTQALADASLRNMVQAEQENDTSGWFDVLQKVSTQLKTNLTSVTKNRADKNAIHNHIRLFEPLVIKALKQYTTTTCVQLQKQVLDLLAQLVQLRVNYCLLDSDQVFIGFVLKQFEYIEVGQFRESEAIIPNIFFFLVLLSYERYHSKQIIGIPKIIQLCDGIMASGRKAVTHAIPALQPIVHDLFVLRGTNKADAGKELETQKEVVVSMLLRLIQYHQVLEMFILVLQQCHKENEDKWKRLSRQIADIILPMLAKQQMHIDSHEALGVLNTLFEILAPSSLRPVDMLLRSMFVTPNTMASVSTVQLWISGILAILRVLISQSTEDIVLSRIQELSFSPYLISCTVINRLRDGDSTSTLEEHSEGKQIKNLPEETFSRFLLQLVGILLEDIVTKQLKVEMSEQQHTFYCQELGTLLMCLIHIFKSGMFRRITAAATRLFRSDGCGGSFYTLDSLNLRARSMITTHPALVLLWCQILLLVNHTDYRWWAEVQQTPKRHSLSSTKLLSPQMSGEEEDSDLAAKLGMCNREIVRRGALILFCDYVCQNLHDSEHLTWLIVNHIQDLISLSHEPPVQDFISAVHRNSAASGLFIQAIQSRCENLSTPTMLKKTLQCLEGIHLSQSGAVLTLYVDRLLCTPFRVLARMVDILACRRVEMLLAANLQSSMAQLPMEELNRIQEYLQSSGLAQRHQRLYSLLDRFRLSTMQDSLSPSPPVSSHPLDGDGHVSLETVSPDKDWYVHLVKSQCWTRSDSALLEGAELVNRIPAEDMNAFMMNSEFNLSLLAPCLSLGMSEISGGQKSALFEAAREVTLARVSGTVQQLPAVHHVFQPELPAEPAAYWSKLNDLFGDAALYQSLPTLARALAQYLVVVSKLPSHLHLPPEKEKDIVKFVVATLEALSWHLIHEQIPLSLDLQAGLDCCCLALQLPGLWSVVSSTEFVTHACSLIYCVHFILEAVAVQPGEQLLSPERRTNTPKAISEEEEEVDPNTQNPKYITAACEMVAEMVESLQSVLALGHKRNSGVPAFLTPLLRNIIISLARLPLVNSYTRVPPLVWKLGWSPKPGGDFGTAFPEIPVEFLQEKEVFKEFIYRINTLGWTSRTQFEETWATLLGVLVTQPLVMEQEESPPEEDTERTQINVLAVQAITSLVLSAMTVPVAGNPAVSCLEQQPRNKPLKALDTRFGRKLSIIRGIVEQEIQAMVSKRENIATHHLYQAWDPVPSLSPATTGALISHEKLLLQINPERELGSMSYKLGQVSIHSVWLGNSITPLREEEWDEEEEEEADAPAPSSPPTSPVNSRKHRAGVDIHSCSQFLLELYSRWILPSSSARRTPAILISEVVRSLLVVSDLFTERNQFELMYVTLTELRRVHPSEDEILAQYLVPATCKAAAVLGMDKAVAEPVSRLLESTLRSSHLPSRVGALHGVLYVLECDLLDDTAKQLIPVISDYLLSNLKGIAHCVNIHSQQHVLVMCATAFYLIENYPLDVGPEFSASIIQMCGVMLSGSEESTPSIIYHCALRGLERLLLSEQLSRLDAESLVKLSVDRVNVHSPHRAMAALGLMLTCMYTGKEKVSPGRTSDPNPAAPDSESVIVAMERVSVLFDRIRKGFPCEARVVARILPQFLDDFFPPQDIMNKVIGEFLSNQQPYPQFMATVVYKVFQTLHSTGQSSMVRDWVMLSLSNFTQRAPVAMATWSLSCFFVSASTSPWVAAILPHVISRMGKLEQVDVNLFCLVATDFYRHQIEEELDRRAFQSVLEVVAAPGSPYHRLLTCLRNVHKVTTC
# [11] = suppressors of polyQ aggregation in yeast, 75Q-TubU reporter (AID 1593); conditions: Yeast 75Q polyglutamine aggregation reporter
# [12] = rescue of polyQ-huntingtin neuronal dysfunction in worms, whole organism, C. elegans mechanosensory neurons, N-terminal huntingtin (AID 1599); conditions: touch response, stronger effect = higher value
# [13] = inhibitors of mitochondrial cytochrome c release, biochemical, purified mitochondria (AID 1603); conditions: stronger effect = lower value;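 further: mouse liver mitochondria challenged with calcium chloride; signal normalized to the plate average as 100%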
# [14] = inhibitors of polyQ protein aggregation (AID 1604); conditions: polyglutamine-induced protein aggregation inhibition assay; stronger effect = higher value; tested at 2.5 µM
# [15] = protection against mutant huntingtin cytotoxicity, PC12 cells, LDH release (AID 1610); conditions: PC12 mutant huntingtin toxicity, final LDH at 4 uM, stronger effect = lower value
# [16] = enhancers of glutamate uptake in motor neurons, MN-1 cell line (AID 1612); conditions: MN-1 motor neuron cells, stronger effect = higher value;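 further: tested at 1 µM final; 0% = mean of DMSO vehicle wells on each plate; positive means more glutamate uptake than control and negative means less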
# [17] = suppressors of polyglutamine aggregation in yeast, 75Q-TubH (AID 1616); conditions: S. cerevisiae 75Q-TubH polyglutamine aggregation suppression; stronger effect = higher value
# [18] = measured here: epithelial PC-3E GFP cell survival
# [19] = measured here: mesenchymal TEM4-18 mCherry cell survival
# [20] = measured here: relative caspase fold change +Dox/-Dox
# [21] = measured here: total cells with miR-34 induction, stronger effect = lower value
# [22] = measured here: total cells without miR-34 induction
# [23] = MELAS cybrid survival, CellTiter-Glo 48 h, stronger effect = higher value
# [24] = Rieske KO mouse fibroblast survival, CellTiter-Glo 72 h
smiles,measurement,setting,value
C#CCN(C)C(C)Cc1ccccc1 (configuration not stated),parasite load remaining,[1],54.6% (inactive) and 61.7% (inactive)
same,viability,[1],101% and 170%
same,red/green cell ratio (normalised),[2],1.02 (inactive)
same,normalised cell number,[2]; [18],1.06
same,normalised cell number,[2]; [19],1.07
same,fold change,[3]; stronger effect = lower value,0.923 (inactive) and 0.946 (inactive) and 0.891 (inactive)
same,fold change,[3]; [20],2.5 and 4.7 and 1.31
same,cell count,[3]; [21],9410 and 12100 and 9880
same,cell count,[3]; [22],10200 and 12800 and 11100
same,z-score,[4]; [23],-0.242 (inactive)
same,z-score,[4]; [24],-0.831
same,z-score,[5],0.995 (inactive) and 0.67 (inactive)
c1cncc(C2CCCCN2)c1 (configuration not stated),survival,[6],6.5 (inactive)
same,red/green cell ratio (normalised),"[2]; counts scaled to control wells, 1 = unselective",0.98 (inactive)
same,normalised cell number,[2]; [18],1.09
same,normalised cell number,[2]; [19],1.07
same,activity remaining,[7],102% (inactive)
same,luciferase signal,[8],20 AU (inactive)
COc1cc2c(cc1O)CC1c3c(cc(O)c(OC)c3-2)CCN1C (configuration not stated),survival,[6],4.08 (inactive)
same,parasite load remaining,[1],73.5% (inactive)
same,viability,[1],80.3%
same,red/green cell ratio (normalised),[2],0.97 (inactive)
same,normalised cell number,[2]; [18],1.11
same,normalised cell number,[2]; [19],1.07
same,activity remaining,[7],119% (inactive)
CC1(C)C2CC(=O)[C@]3(C)C(CC[C@@]4(C)[C@H](c5ccoc5)OC(=O)[C@H]5O[C@]543)[C@@]2(C)C(=O)C[C@H]1O (some centres not stated),red/green cell ratio (normalised),[2],0.94 (inactive)
same,normalised cell number,[2]; [18],1.08
same,normalised cell number,[2]; [19],1.01
same,activity remaining,[7],109% (inactive)
same,luciferase signal,[8],36 AU (inactive)
CC(C)(N)Cc1ccccc1,parasite load remaining,[1],7.56% (inactive)
same,viability,[1],113%
same,red/green cell ratio (normalised),[2],0.91 (inactive)
same,normalised cell number,[2]; [18],1.06
same,normalised cell number,[2]; [19],0.97
same,fold change,[3]; stronger effect = lower value,0.89 (inactive)
same,fold change,[3]; [20],4.46
same,cell count,[3]; [21],11900
same,cell count,[3]; [22],13300
same,z-score,[4]; [23],-0.229 (inactive)
same,z-score,[4]; [24],-0.552
same,luciferase signal,[8],64 AU (inactive)
C[C@H]1C[C@@H](O)[C@]2(O)[C@@]13CC(=O)OC[C@@]2(C)[C@](C)(O)C(=O)C3,red/green cell ratio (normalised),[2],1.18 (inactive)
same,normalised cell number,[2]; [18],0.96
same,normalised cell number,[2]; [19],1.13
same,activity remaining,[7],127% (inactive)
same,luciferase signal,[8],188 AU (inactive)
C[C@H](N)[C@H](O)c1ccccc1,parasite load remaining,[1],65.1% (inactive) and 27.2% (inactive)
same,viability,[1],97.7% and 73%
same,red/green cell ratio (normalised),[2],1.19 (inactive)
same,normalised cell number,[2]; [18],0.91
same,normalised cell number,[2]; [19],1.08
same,fold change,[3]; stronger effect = lower value,0.856 (inactive) and 0.884 (inactive)
same,fold change,[3]; [20],0.745 and 1.02
same,cell count,[3]; [21],11600 and 9670
same,cell count,[3]; [22],13500 and 10900
same,z-score,[4]; [23],-0.606 (inactive)
same,z-score,[4]; [24],-1.57
same,z-score,[5],-0.235 (inactive)
CC(C)=CCCC1(C)C=Cc2c(O)c3c(c(CC=C(C)C)c2O1)OC12C(=CC4CC1C(C)(C)OC2(C/C=C(/C)C(=O)O)C4=O)C3=O (configuration not stated),inhibition,[9],78.5%
same,aggregation ratio,[10],0.274
same,score,[11],0.45
same,rescue above control,[12],-1.66
same,cytochrome c release ratio,[13],3.17
same,inhibition of aggregation,[14],100%
same,normalised LDH release,[15],0.491
same,glutamate uptake change,[16],-92.9%
same,aggregation suppression score,[17],0.449
same,red/green cell ratio (normalised),[2],1.03 (inactive)
same,normalised cell number,[2]; [18],1.09
same,normalised cell number,[2]; [19],1.13
same,activity remaining,[7],120% (inactive)
